The list is not random: actives were taken first. Their share in the collection is about 4.6%.
D1 PAM = Potentiators of Human D1 Dopamine Receptor: qHTS; D(1A) dopamine receptor (Homo sapiens), P21728; HEK293 TREx D1 cells, calcium flux, dopamine EC20 potentiation; potentiation, % at 10 µM; actives 0.036% (n = 360,000); AID 504651, 2011; in the data active = potentiation above about 30%
D1 antagonist = Antagonist of Human D 1 Dopamine Receptor: qHTS; actives 3.2% (n = 360,000); activity change, negative = inhibition, % at 10 µM; HEK293 TREx D1 cells, calcium flux, dopamine EC80; active compounds read low; D(1A) dopamine receptor (Homo sapiens), P21728; in the data active = activity change below about -30%
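Using tetracycline-induced force-coupled D1 Hek293 cells and a calcium dye, signals were followed for 180 s after compound, then for 180 s after EC80 dopamine, to detect inhibitors.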
TRHR ag = qHTS for Small Molecule Agonists and Allosteric Enhancers of Human TRH Receptor: Primary Screen for Agonists; Thyrotropin-releasing hormone receptor (Homo sapiens), P34981; TRHR cells, calcium flux fluo-8, FDSS agonist mode; activation, % at 2 µM; actives 0.18% (n = 360,000); AID 493084, 2011
Target sequence (P34981 whole entry, looked up): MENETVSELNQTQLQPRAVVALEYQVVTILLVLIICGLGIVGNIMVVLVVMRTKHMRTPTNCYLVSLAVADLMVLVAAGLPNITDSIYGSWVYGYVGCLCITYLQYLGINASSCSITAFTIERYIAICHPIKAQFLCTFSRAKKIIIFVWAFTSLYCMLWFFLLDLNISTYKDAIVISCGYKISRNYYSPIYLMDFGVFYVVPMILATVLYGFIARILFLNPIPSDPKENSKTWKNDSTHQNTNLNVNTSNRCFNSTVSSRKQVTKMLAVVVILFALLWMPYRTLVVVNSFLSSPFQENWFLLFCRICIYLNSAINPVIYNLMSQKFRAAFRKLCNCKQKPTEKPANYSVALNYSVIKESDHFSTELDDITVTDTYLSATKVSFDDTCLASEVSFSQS
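Read-out: compound-evoked intracellular calcium rise in TRHR cells, fluo-8 dye, kinetic FDSS fluorescence at 1 s/cycle following a 10-cycle baseline. Cells cultured overnight before dye loading (30 min–1.5 h, RT).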
TRHR enhancer = qHTS for Small Molecule Agonists and Allosteric Enhancers of Human TRH Receptor: Primary Screen for Enhancers; actives 0.66% (n = 360,000); enhancement, % at 2 µM; Thyrotropin-releasing hormone receptor (Homo sapiens), P34981; TRHR cells, fluo-8 calcium fluorescence, EC20 TRH enhancement; in the data active = enhancement above about 30%
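TRHR-expressing cells loaded with fluo-8 calcium dye were read kinetically (ex 480/em 530) during compound addition, then stimulated with an EC20 of TRH (10 nM final). Enhancement of the Gq-mediated intracellular calcium response was scored.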
D1 ag = Allosteric Agonists of the Human D1 Dopamine Receptor: qHTS. D(1A) dopamine receptor (Homo sapiens), P21728. HEK293 T-REx D1 cells, calcium flux, agonist mode. activation, % at 2 µM. actives 1% (n = 360,000)
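Agonism was scored from calcium flux recorded over 180 s (1 read/s) after pintool compound addition, following a 10-cycle baseline. Cells were inducible force-coupled HEK293 TREx D1, plated overnight at 30 C and loaded with no-wash calcium dye.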
A number is an active result; – = inactive; · = not tested or not shown; ! = not confirmed by another sample. Cut-off read from the data, not from the text of the source, unless noted: active = activation above about 30%; inactive = the rest.

SMILES	D1 PAM	D1 antagonist	TRHR ag	TRHR enhancer	D1 ag
O=C(Nc1ccc(Cl)cc1)c1cccs1	–	-39	–	–	–
S=c1[nH]c(-c2ccccc2)cn1/N=C/c1ccccc1Br	–	–	–	–	–
CCOc1ccc(CCNC(=O)CSc2nc3ccccc3nc2Cc2ccc(C)cc2)cc1OCC	–	–	–	–	–
CCCn1c(SC(C(=O)Nc2cc(C)ccc2OC)c2ccccc2)nc2ccccc2c1=O (stereo unspecified)	–	-96	–	–	–
O=C(CN1CCN(c2ccccc2)CC1)c1ccc2cc[nH]c2c1	–	-36	–	–	–
COc1ccc(S(=O)(=O)NC2CCN(C#N)CC2)cc1	–	–	–	–	–
Cc1nc2cc(-c3cccc(F)c3)nn2c(C)c1CCC(=O)Nc1ccccc1C(N)=O	–	–	–	–	–
Cc1ccc(C)c(NC(=O)CSc2nncn3c2cc2sccc23)c1	–	–	–	–	–
CN(C)CCNC(C(=O)Nc1cccc(S(=O)(=O)N2CCOCC2)c1)c1ccccc1 (stereo unspecified)	–	–	–	35.6	–
CC(C)c1nc2ccc(C(=O)NCCCN3CCN(c4cccc(Cl)c4)CC3)cc2o1	–	-45.1	–	–	–
Cc1ccc(-c2cc(C(=O)O)c3ccccc3n2)s1	–	-45.8	–	–	–
CCOC(=O)c1sc(NC(=O)CSc2nc3c(cc2C#N)CCCCCC3)c(C#N)c1C	–	–	–	–	41.7
Cc1ccc(NC(=O)C2=CC(c3ccc(C)cc3)=NS(=O)(=O)N2C)cc1	–	–	–	–	–
Cc1ccc(NC(=O)c2cc(S(=O)(=O)N3CCc4ccccc43)cn2C)cc1C	–	-45.1	–	–	–
CCN(CC)C(=O)CSc1nc(-c2ccco2)cc(C(F)(F)F)c1C#N	–	–	–	–	–
CCOC(=O)CC1C(=O)NCCN1c1nc2ccc(C)cn2c(=O)c1/C=C1\SC(=S)N(C(C)CC)C1=O (stereo unspecified)	34	-47	105	–	584
C=C1CCC2[C@](C)(CO)[C@H](O)CC[C@@]2(C)[C@@H]1/C=C/C1=CCOC1=O (stereo partly specified)	–	-65.8	–	–	–
CC(=O)c1sc2nc(-c3ccccc3)cc(C)c2c1N	–	–	–	–	–
Cc1ccc(-c2cc3ccccc3nc2N)cc1	–	-98	–	–	–
CN(C)C(/C=C/Nc1ccc(O)cc1)=C(C#N)C#N	–	–	–	–	–
CCc1cccc2cc3c(N)c(C(=O)Nc4ccc(S(=O)(=O)N5CCCC5)cc4)sc3nc12	–	–	–	–	60
CCc1ccc(NC(=O)Cn2c(=O)n(Cc3ccc(C)cc3)c(=O)c3cccnc32)cc1	–	–	–	–	–
Cc1ccc(C(=O)NCC(c2ccco2)N2CCc3ccccc32)cc1C (stereo unspecified)	–	–	–	–	–
CC(=O)N/N=C/c1cc(C(C)(C)C)cc(/C=N/NC(C)=O)c1O	–	–	–	–	36
Cc1cc(NC(=O)/C=C/c2cccc(F)c2)n(-c2nc3ccccc3[nH]2)n1	–	–	–	–	–
SMILES	D1 PAM	D1 antagonist	TRHR ag	TRHR enhancer	D1 ag
O=C(COc1ccccc1)Nc1c(C(=O)N2CCN(c3ccc(F)cc3)CC2)oc2ccccc12	–	-31	–	–	–
CC(OC(=O)c1ccccc1O)C(=O)Nc1ccc(Cl)cn1 (stereo unspecified)	–	–	–	–	–
CN(Cc1ccco1)c1ncnc2ccc(-c3ccoc3)cc12	–	–	–	–	–
Cc1cc(C)n(C2CC(=O)N(c3cc(Cl)cc(Cl)c3)C2=O)n1 (stereo unspecified)	–	–	–	–	–
CCOc1cccc(CC(=O)N2CCc3c([nH]c4ccccc34)C2c2ccc(Cl)cc2)c1OCC (stereo unspecified)	–	-86	–	–	–
COc1ccc(-c2cc(C(F)F)n3ncc(C(=O)Nc4cc(C)on4)c3n2)cc1	–	-38	–	–	–
COc1ccc(-c2ccc(SCC(=O)N3CCOCC3)nn2)cc1	–	-31	–	–	–
CCN(CC)S(=O)(=O)c1ccc2c(c1)[nH]c(=S)n2CC	–	–	–	38.3	–
Cc1ccc(NC(=O)C2CCN(S(=O)(=O)c3c(C)noc3/C=C/c3ccco3)CC2)cc1C	–	–	–	–	–
COc1cc(/C=C(\C#N)C(=O)Nc2ccc3c(c2)OCCO3)ccc1O	–	–	–	–	41
Cc1ccccc1NC(=O)Cn1c(=O)oc2cc(Br)ccc21	–	–	–	–	–
Cc1ccc(NC(=O)CCN2C(=O)c3cccc4cccc(c34)C2=O)cc1	–	-32.6	–	–	–
COC(=O)c1ccc(NC(=O)C2CCN(C(=O)c3ccc(F)cc3)CC2)cc1	–	–	–	–	–
CCOC(=O)N1CCN(c2ccc(C(=O)c3ccccc3)cc2F)CC1	–	-42	–	–	–
Cc1ccc(-n2cnc3cc(C(=O)NCc4ccc(F)cc4)ccc32)c(C)c1	–	–	–	–	–
Cc1csc(=N)n1CC(=O)N1CCc2ccccc21	–	-32.2	–	–	–
CS(=O)(=O)N(CC(=O)NCCc1ccccc1)c1cc(C(F)(F)F)ccc1Cl	–	–	–	–	–
NNC(=O)C=C1CCN(c2ncc(C(F)(F)F)cc2Cl)CC1	–	–	–	–	–
O=C(Nc1ccc(F)cc1C(F)(F)F)C1CCN(c2ncccn2)CC1	–	–	–	–	–
O=C(O)c1ccc(NS(=O)(=O)c2ccc3c(c2)OCCO3)cc1	·	–	–	–	–
Cc1nc2cc(NC(=O)CS(=O)(=O)c3ccccc3)ccc2s1	–	–	–	–	–
COc1cccc(C(c2nnnn2CC2CCCO2)N2CCN(C(=O)c3ccco3)CC2)c1OC (stereo unspecified)	–	-38	–	–	–
O=C(O)C1Nc2c(O)cc(Cl)c([N+](=O)[O-])c2C2C=CCC12 (stereo unspecified)	–	–	–	–	–
CCCN1Cc2cccc(C(=O)Nc3ccccc3C(=O)OC)c2C1=O	–	–	–	–	–
CC1CCc2sc(NC(=O)C3CC(Cl)=CCC3C(=O)O)c(C#N)c2C1 (stereo unspecified)	–	–	–	–	–
CCCCNC(=O)C(CC)Sc1nnc(-c2ccc(OC)c(OC)c2)c(-c2ccc(OC)c(OC)c2)n1 (stereo unspecified)	–	–	–	–	–
O=C(CS(=O)(=O)c1ccc(F)cc1)NCCS(=O)(=O)c1ccccc1	–	–	–	–	–
Cc1ccc(CCNC(=O)c2cccc(Nc3nc4ccccc4nc3-n3nc(C)cc3C)c2)cc1	–	–	–	–	–
Cc1ccc(S(=O)(=O)c2nc(S(=O)(=O)c3ccc(C)cc3)c(N3CCN(CCO)CC3)s2)cc1	–	–	–	–	–
O=Cc1c(NCc2cccc(F)c2)c2ccccc2[nH]c1=O	–	–	–	–	–

Bioassay records (PubChem BioAssay)
